Most compounds without a hit are left out; they make up all but 6% or so of the library.
D3 antag: D3 dopamine receptor (human) antagonism. P35462. D3R cells, DiscoveRx beta-arrestin luminescence, antagonist mode; hits give low values. max response, negative = inhibition, %. 360,000 tested, 2.5% active. AID 652054; in the data active = max response below about -50%; inconclusive = no clear call, values can overlap the other calls; note: % is set by controls: 0 for no effect and ±100 for the full control effect
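Cells plated overnight at 1500 cells/well, then exposed to library compounds with dopamine controls for 90 minutes at 37 degrees C. DiscoveRx reagent added for 30–60 minutes at room temperature; luminescence read, quantitative HTS format.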
D3 ag: activates the human D3 dopamine receptor | 410,000 tested, 0.58% active | D3R DiscoveRx beta-arrestin cells, luminescence, 90 min | max activation, % | P35462; in the data active = max activation above about 30%; note: 0% is about no effect
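Agonist-mode cell screen: cells plated at 1500/well and incubated overnight at 37 °C, then exposed to library compounds for 90 min at 37 °C. Detection reagent was added for 30–60 min at room temperature, and luminescence was read.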
D1 potentiator: enhances dopamine response at the human D1 receptor; P21728; HEK293 TREx D1 cells, calcium flux, dopamine EC20 potentiation; potentiation, % at 10 µM; 360,000 tested, 0.036% active; AID 504651; in the data active = potentiation above about 30%; note: 0% is about no effect
Target sequence (P21728 whole entry, looked up): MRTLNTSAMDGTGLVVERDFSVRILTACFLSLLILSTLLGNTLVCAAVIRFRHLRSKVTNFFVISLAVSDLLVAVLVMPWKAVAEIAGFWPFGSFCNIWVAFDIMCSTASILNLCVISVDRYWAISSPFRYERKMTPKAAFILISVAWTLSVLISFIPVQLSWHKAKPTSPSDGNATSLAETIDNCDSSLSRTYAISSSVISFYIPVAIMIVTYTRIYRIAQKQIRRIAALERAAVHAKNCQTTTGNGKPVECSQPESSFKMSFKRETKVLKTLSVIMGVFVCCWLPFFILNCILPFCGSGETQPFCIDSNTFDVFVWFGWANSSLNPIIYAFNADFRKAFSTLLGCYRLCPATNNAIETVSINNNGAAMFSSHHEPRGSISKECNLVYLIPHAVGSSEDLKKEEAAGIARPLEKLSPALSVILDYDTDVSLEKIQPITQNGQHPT
D1 antag: human D1 dopamine receptor antagonism | AID 504652 | 360,000 tested, 3.2% active | activity change, negative = inhibition, % at 10 µM | HEK293 TREx D1 cells, calcium flux, dopamine EC80; hits give low values | P21728; in the data active = activity change below about -30%; note: % is set by controls: 0 for no effect and ±100 for the full control effect
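Antagonism measured as reduced calcium response to an EC80 dopamine addition following 180 s compound pre-read; cells were inducible HEK293 Trex D1 plated overnight at 30 C, read kinetically at 1 cycle/sec.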
D1 agonist: human D1 receptor agonism | AID 504660 | activation, % at 2 µM | P21728 | 360,000 tested, 1% active | HEK293 T-REx D1 cells, calcium flux, agonist mode; in the data active = activation above about 30%; note: 0% is about no effect
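Inducible HEK293 T-REx D1 cells, force-coupled to calcium signalling, were plated at 4000 cells/well with tetracycline and held overnight at 30 C. After no-wash calcium dye loading, compound-evoked calcium rise over 180 s flagged agonists.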
Active calls of the source: *; ? = inconclusive; nt = not tested or not shown.

SMILES	D3 antag	D3 ag	D1 potentiator	D1 antag	D1 agonist
O=C(CN1C(=O)/C(=C\c2cccc(Cl)c2)Sc2ccccc21)NCCCN1CCOCC1	?	-13.0	-17.1	-83.6*	53.2*
COc1ccc(-n2c(=O)c3ccc(C(=O)NCc4ccc(C)cc4)cc3n(Cc3ccc(C)cc3)c2=O)cc1	nt	0.9	-0.7	11.6	3.7
CCOc1cc(-c2ccc(OC(=O)c3ccccc3)c(OC)c2)cc(=O)c2c(C)oc(C)c12	nt	-17.6	-0.2	2.6	3.9
Cc1nnsc1C(=O)Oc1ccccc1Cl	nt	9.1	0.2	-4.1	-0.6
CCOc1ccc2nc(NC(=O)c3ccccn3)sc2c1	-63.4*	-23.0	-5.4	-5.0	4.7
CCc1ccc(OCC2c3cc(OC)c(OC)cc3CCN2C(=O)c2ccc(S(=O)(=O)N3CCCC3)cc2)cc1 (stereo unspecified)	nt	0.6	-1.4	7.7	5.1
OC[C@@H]1CN(CCN2CCOCC2)C[C@H](n2cnc3c(NC4CC4)ncnc32)O1	0.0	-7.1	nt	nt	nt
Cc1ccc2nc(-c3ccc(NC(=S)NC4CC(C)(C)NC(C)(C)C4)cc3)sc2c1	-16.2	-3.9	-3.4	-2.7	41.0*
O=C1NC(=S)NC1=Cc1ccc(O)cc1	-23.1	-10.8	nt	nt	nt
O=C(NCCOc1ccccc1)c1cccc(S(=O)(=O)NCc2ccccc2)c1	-5.3	10.9	-8.4	-38.5*	21.6
CC(CCc1ccccc1)NCc1cccc2ccccc12 (stereo unspecified)	-53.8*	2.6	-1.7	-8.1	16.8
CCOc1ccccc1Nc1ncnc2c1cnn2-c1ccc(C)cc1	nt	10.9	0.6	-41.0*	-3.0
O=C(Oc1c(Cl)cc(Cl)c2cccnc12)c1cccs1	?	-16.4	-4.2	-1.3	-0.7
Cc1nc2cccnc2n1C1CCN(S(C)(=O)=O)CC1	nt	3.9	4.5	8.7	4.2
CC(C)NC(=O)Nc1nnc([C@@H]2C[C@H](O)[C@@H](CO)O2)s1	-20.3	38.4*	nt	nt	nt
O=C(NN=C(c1ccccc1)c1ccccn1)c1ccccc1	-56.2*	-14.1	nt	nt	nt
COc1ccc(-c2nc3n(n2)C(c2ccncc2)C(C(N)=O)=C(C)N3)cc1 (stereo unspecified)	-59.1*	-3.4	-7.0	28.0	6.2
CN1CCN(c2ccc(NC(=O)c3ccc(Oc4ccccc4)cc3)cc2)CC1	-21.3	-29.8	nt	-58.4*	11.0
Cc1ccc(NC(=O)COc2coc(CN3c4ccccc4CC3C)cc2=O)c(C)c1 (stereo unspecified)	?	-3.7	-10.8	-13.7	3.4
O=C(CN1C(=O)/C(=C/c2ccc(C(F)(F)F)cc2)Sc2ccccc21)NCCCN1CCOCC1	-20.8	-4.5	-9.3	-33.7*	16.4
Cc1nnc(SCC(=O)NC(=O)Nc2ccc3c(c2)OCCO3)s1	-69.9*	-11.4	-9.5	0.7	6.3
Cc1ccc(C)n1-c1nnc(N2CCCC(C(=O)NCc3ccc(F)cc3)C2)s1 (stereo unspecified)	nt	-12.0	1.8	15.7	1.5
CCCCN(C)C(=O)c1ccc2c(c1)N(Cc1cccc(Cl)c1)C(=O)c1ccccc1S2=O (stereo unspecified)	nt	0.0	7.0	18.0	3.3
COc1cc(C(CC(=O)NCc2ccc(F)cc2)N2Cc3ccccc3C2=O)cc(OC)c1OC (stereo unspecified)	nt	3.3	-1.2	-0.1	-0.9
O=C(c1ccc(S(=O)(=O)Nc2ccccc2)cc1)N1CCCC(C(F)(F)F)C1 (stereo unspecified)	6.9	3.0	-13.3	-5.4	50.8*
SMILES	D3 antag	D3 ag	D1 potentiator	D1 antag	D1 agonist
C=CCN(Cc1nc(-c2ccc(OC)cc2)no1)C(=O)c1ccc2c(c1)OCO2	-6.7	-6.3	-10.1	-0.5	17.2
CCOC(=O)c1cc(-c2ccccc2)sc1NC(=O)C(C)(C)C	15.8	1.7	-8.5	19.2	2.8
CC(=O)Cc1nsc(NC(=O)c2ccc(-c3cc(Cl)ccc3Cl)o2)n1	-3.2	-3.9	9.2	-12.8	5.7
COc1c(C)c2c(c(O)c1C/C=C(\C)CCC(=O)OCCN1CCOCC1)C(=O)OC2	nt	-11.1	nt	nt	nt
O=C(CCCn1c2ccccc2c(=O)c2ccccc21)Nc1ccc(F)cc1Cl	nt	28.6	-0.3	2.0	-2.2
Cc1cccc(NS(=O)(=O)c2cccc(C(=O)Nc3cccc(C(=O)O)c3)c2)c1	8.5	-7.0	6.0	-21.7	9.1
O=C(COc1ccccc1)NC(NC(=S)Nc1ccccc1C(=O)O)C(Cl)(Cl)Cl (stereo unspecified)	-77.3*	-0.6	-1.4	-3.5	0.4
